hgDAF12 agonist: H. glycines DAF-12 receptor agonists, primary screen, cell-based, luminescence, HEK293, GAL4 fusion, UAS-luciferase. Nuclear hormone receptor DAF-12 (Heterodera glycines), GAL4 fusion. HEK293 GAL4-hgDAF12 UAS-luciferase reporter, agonist luminescence; normalized to butyrate control. activation, % at 6.8 µM. hit rate 1.8% among 370,000. AID 687014, 2013;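 active = activation above a cutoff set at the mean of all screened compounds plus 3 SD, cut at about 10% in these data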;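 also: 0% = DMSO wells and 100% = sodium butyrate wells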
DAX1 inh-1: DAX1 (NR0B1) inhibitors, primary screen, cell-based, HEK293, Gal4-DAX1, luciferase luminescence. Nuclear receptor subfamily 0 group B member 1 (Homo sapiens), P51843. inhibition, % at 6.75 µM. hit rate 0.99% among 340,000. HEK293 Gal4-DAX1 luciferase reporter;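 active = inhibition above the mean over all tested compounds plus 3 SD, cut at about 4.2% in these data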;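 also: 0% = DAX1-transfected cells with DMSO and 100% = empty-vector control cells with DMSO; inhibition shows as a rise in luminescence from relieved DAX1 repression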
Target sequence (P51843 207-470 limits assumed): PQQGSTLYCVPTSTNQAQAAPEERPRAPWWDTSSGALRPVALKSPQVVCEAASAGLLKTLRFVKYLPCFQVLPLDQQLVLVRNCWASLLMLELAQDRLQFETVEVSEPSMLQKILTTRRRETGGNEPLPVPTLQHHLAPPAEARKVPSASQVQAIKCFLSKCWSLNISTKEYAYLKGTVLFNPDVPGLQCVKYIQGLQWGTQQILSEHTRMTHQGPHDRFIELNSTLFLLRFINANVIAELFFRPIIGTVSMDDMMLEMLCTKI
DAX1 inh-2: DAX1 (NR0B1) inhibitors on StAR promoter, primary screen, cell-based, luminescence, SF-1 (NR5A1), full-length DAX-1; hit rate 1.1% among 370,000; AID 652010, 2013; inhibition, % at 6.8 µM; HEK293T StAR-luciferase reporter, SF-1/DAX-1 repression relief;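 active = inhibition above the mean over all tested compounds plus 3 SD, cut at about 3.6% in these data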;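 also: 0% = DAX-1 cells with DMSO and 100% = cells lacking DAX-1 with DMSO; higher inhibition means more luminescence from relief of DAX-1 repression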
ssDAF-12 act: S. stercoralis DAF-12 nuclear receptor activators, primary screen, cell-based, luminescence, HEK293, GRIP1 co-expression, lit1-tk-luc | HEK293 ssDAF-12/GRIP1 lit1-tk-luc reporter; % of 3 µM dafachronic acid response | activation, % at 6.8 µM | Nuclear hormone receptor DAF-12 (Strongyloides stercoralis) | hit rate 1% among 370,000;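 active = activation above the mean over all tested compounds plus 3 SD, cut at about 0.9% in these data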;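 also: 0% = DMSO-only wells and 100% = 3 µM delta7-dafachronic acid wells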
SMARCA2 act: SMARCA2 (BRM) function activators, primary screen, cell-based, luminescence, high throughput. AID 652017, 2013. MG213 cells, MMTV-luciferase reporter, dexamethasone, overnight. activation, % at 9.1 µM. hit rate 1% among 370,000; in the data active = activation above about 7.8%;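 also: 0% = vehicle wells and 100% = reference activator wells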
hcDAF-12 act: H. contortus DAF-12 nuclear receptor activators, primary screen, cell-based, luminescence, HEK293, lit1-tk-luc reporter. HEK293 hcDAF-12 lit1-tk-luc reporter; 0% DMSO, 100% Δ7-dafachronic acid. activation, % at 6.8 µM. hit rate 1.4% among 370,000. AID 652067, 2013;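 active = activation above the mean of all tested compounds plus 3 SD, cut at about 5.5% in these data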;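 also: 100% = response to 3 µM Δ7-dafachronic acid high control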
LXRb hcDAF ctr: LXR agonists, Gal4 luciferase reporter, confirmation, counter-screen for hcDAF-12 agonist project, cell-based, luminescence, HEK293, H. contortus campaign; shares compounds with hcDAF-12 act; HEK293 Gal4-LXR tk-luc reporter, 24 h; normalized: DMSO 0%, positive control 100%; activation, % at 6.8 µM; 3,400 tested, under 10 active; AID 743027, 2013;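 active = mean percent activation of the reporter above a cutoff set as the average over tested compounds plus their standard deviation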
Target sequence (P55055 whole entry, looked up, the tested form may be a part): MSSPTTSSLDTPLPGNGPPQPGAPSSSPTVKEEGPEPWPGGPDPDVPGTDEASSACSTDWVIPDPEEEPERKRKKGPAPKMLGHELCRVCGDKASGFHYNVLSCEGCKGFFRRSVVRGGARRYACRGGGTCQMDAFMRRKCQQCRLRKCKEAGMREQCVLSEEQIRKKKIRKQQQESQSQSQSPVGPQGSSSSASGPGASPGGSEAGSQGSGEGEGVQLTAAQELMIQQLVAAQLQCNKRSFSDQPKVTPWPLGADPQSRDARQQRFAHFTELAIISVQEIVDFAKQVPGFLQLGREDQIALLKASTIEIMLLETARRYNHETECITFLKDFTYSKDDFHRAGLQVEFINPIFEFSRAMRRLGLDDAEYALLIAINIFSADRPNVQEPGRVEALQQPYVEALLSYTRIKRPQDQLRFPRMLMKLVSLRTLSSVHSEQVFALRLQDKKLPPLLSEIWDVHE
hcDAF12 ag: H. contortus DAF-12 receptor agonists, confirmation, cell-based, luminescence, HEK293, lit1-tk-luc, triplicate. hit rate 61% among 3,400. AID 743032, 2013. HEK293 hcDAF-12 lit1-tk-luc reporter; % of Δ7-dafachronic acid response. shares compounds with hcDAF-12 act. activation, % at 6.8 µM;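 active = mean activation across triplicate tests above the threshold derived from the earlier primary screen, cut at about 5.5% in these data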;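 also: 0% = DMSO only wells and 100% = 3 µM Δ7-dafachronic acid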
Numbers without * were called inactive; · = no result given. A selection: hits, their analogues and other compounds. The true share with any hit is near 4.8%.

SMILES	hgDAF12 agonist	DAX1 inh-1	DAX1 inh-2	ssDAF-12 act	SMARCA2 act	hcDAF-12 act	LXRb hcDAF ctr	hcDAF12 ag
O=C(COc1ccccc1)N1CCCCCCC1	-2.0	1.3	-0.2	-0.8	-1.1	-3.5	·	·
CC(c1cc(F)ccc1O)c1c[nH]c2ccccc12 (stereo not given)	2.5	·	-0.4	-0.3	-2.0	6.7*	-0.1	5.5
COc1ccc(C(=O)/C=C(\C)Nc2ccc3c(c2)OCO3)cc1	6.9	-0.4	0.3	0.1	-1.0	7.2*	0.6	4.9
Cc1cccc(-c2noc(-c3ccc(Cl)cc3[N+](=O)[O-])n2)c1	12.6*	1.9	1.7	-0.5	5.4	8.9*	1.8	7.7*
O=C(NCCSSCCNC(=O)c1ccccc1)c1ccccc1	4.4	-0.9	-0.7	-1.6	-3.3	-1.9	·	·
Clc1ccccc1-c1nc(-c2cccnc2)no1	8.6	2.9	2.6	1.3*	4.7	8.1*	1.3	8.1*
NC(=O)c1ccccc1N/C=C/C(=O)c1cccs1	9.9	2.3	2.5	0.7	-0.5	8.3*	1.7	5.6*
N#CCc1nc(CSc2nc3ccccc3o2)cs1	8.2	1.9	1.2	-0.5	3.5	-1.2	·	·
COc1cc(NC(=S)Nc2ccc(OC(F)F)cc2)cc(OC)c1	-1.8	0.3	0.0	-1.1	2.6	0.5	·	·
COc1ccc(C(=O)Nc2nc(-c3cccs3)c(NC(C)=O)s2)cc1	0.4	-0.2	-0.2	-1.6	3.3	0.2	·	·
CSc1ccc(C2c3[nH]c4ccccc4c3CCN2C(=O)c2ccnn2C)cc1 (stereo not given)	6.8	0.5	0.3	2.0*	4.0	10.4*	1.1	8.3*
CC(=O)Oc1ccc(N2C(=O)[C@@H]3[C@H](C2=O)[C@H]2c4ccccc4C=NN2[C@@H]3C(C)=O)cc1	3.5	0.0	-0.3	-1.0	-2.7	1.6	·	·
O=C(O)[C@@H]1CCCN1C(=O)c1ccccc1N1C(=O)[C@@H]2Cc3c([nH]c4ccccc34)C(c3cccc(Cl)c3)N2C1=O (stereo not given in full)	2.3	-1.1	1.1	-0.3	2.1	8.8*	-0.3	3.6
COCCNS(=O)(=O)c1cc(OC)c(C)cc1C	0.1	-0.5	1.4	-2.1	-2.1	-1.9	·	·
O=C(Cn1cnc2c(NCc3ccccc3)ncnc21)NCc1ccccc1	-3.2	-2.5	-4.4	-1.2	-3.5	-0.2	·	·
C=CCc1ccccc1OCC(O)CNC1CCCC1 (stereo not given)	-2.8	0.1	0.3	-0.7	-1.5	7.2*	-0.3	0.1
CCN(CC)c1nc(N)nc(N(c2ccccc2)c2ccccc2)n1	-0.3	-0.5	0.5	-0.9	1.2	-1.5	·	·
O=C(CSc1nnc(Nc2ccccc2F)s1)c1cc2ccccc2o1	1.9	0.1	-0.2	-0.1	1.3	7.8*	0.0	2.8
CC(C)(C)Nc1nc(NC(C)(C)C)nc(-n2ccnc2)n1	-1.2	-0.2	-0.8	-1.3	-5.7	-0.9	·	·
CCOc1cc(C(=O)Nc2nnc(C)s2)cc(OCC)c1OCC	2.0	1.1	-0.1	-1.0	-2.1	-0.1	·	·
CCc1ccc(/C=C/C(=O)C2C(=O)c3ccccc3C2=O)cc1	7.2	0.0	3.0	1.0*	0.0	8.8*	0.3	5.9*
Clc1ccc(-c2[nH]ncc2N=Nc2ccccc2)cc1	-2.1	0.5	-0.7	-1.1	-1.7	0.1	·	·
C=CCOc1ccc(C2/C(=C(/O)c3ccc4c(c3)CC(C)O4)C(=O)C(=O)N2CCCN2CCOCC2)cc1 (stereo not given)	0.1	0.1	-1.2	-1.5	1.3	2.0	·	·
Cc1ccc(NN=C2c3ccccc3-c3ccccc32)cc1	8.7	1.7	1.3	0.2	-0.3	10.7*	0.4	9.0*
CCOc1cc(/C=C2\N=C(C)OC2=O)cc(Br)c1OCC(=O)OC	-0.9	-0.2	0.5	0.6	4.8	6.7*	0.0	1.7
SMILES	hgDAF12 agonist	DAX1 inh-1	DAX1 inh-2	ssDAF-12 act	SMARCA2 act	hcDAF-12 act	LXRb hcDAF ctr	hcDAF12 ag
COc1ccc(NC(=O)c2cccc(Oc3ccccc3)c2)cn1	1.7	-0.8	-0.9	-1.1	-2.1	-1.8	·	·
COc1ccccc1C(=O)NC(=O)COC(=O)CCNS(=O)(=O)c1ccccc1	0.3	0.1	0.1	-1.1	-1.8	-0.2	·	·
Cc1cc(-c2ccc3c(c2)COc2c4ccccc4nn2-3)on1	9.6	4.8*	4.5*	0.3	6.6	9.0*	1.8	10.2*
Cc1nnc(SCc2nc3ccccc3s2)n1-c1ccccc1	7.5	2.5	2.5	1.2*	7.2	7.6*	0.8	9.5*
c1ccc(Nc2nc(-c3ccccn3)cs2)cc1	13.0*	1.1	2.3	1.3*	3.9	12.8*	1.6	11.1*
O=C(Nc1ccccc1SC(=O)c1ccccc1)c1ccccc1	7.3	4.4*	1.0	1.8*	-0.4	7.8*	0.4	9.9*
S=C1NCN(Cc2ccco2)CN1Cc1ccco1	-0.5	-0.4	0.1	-1.7	0.7	-1.9	·	·
Cn1[nH]c2c(c1=O)[C@H](c1ccc(F)cc1)O[C@H](CCc1ccccc1)C2	-0.9	·	-0.7	-1.3	-3.9	-0.3	·	·
COc1ccccc1Cc1c(-c2ccc(C)cc2)nc2cc(C)c(Br)c(C)n12	12.2*	·	3.1	1.9*	3.2	9.9*	0.4	11.3*
COC(=O)[C@]12C[C@H](CC(=O)NCC3CCCCC3)C(=O)N(Cc3ccc(Cl)cc3Cl)C1=C[C@H](C(C)(C)C)O[C@@H]2C	1.8	·	0.6	-0.4	-0.1	-1.5	·	·
O=C(CN1C(=O)NC2(CCCCCC2)C1=O)Nc1ccc(Br)cc1Br	-3.5	-1.2	-0.5	-2.0	-4.8	-2.8	·	·
Nc1c2c(nc3cccc(Cl)c13)N(c1ccccc1)CC2	0.1	0.9	0.3	1.1*	0.2	7.2*	0.2	7.4*
O=C(CCNC(=O)c1ccccc1Cl)Nc1cc(S(=O)(=O)N2CCOCC2)ccc1N1CCOCC1	3.0	0.6	0.3	-1.8	1.7	0.2	·	·
Cc1cc2nc(-c3cccc(Br)c3)c(Cc3cccc(Cl)c3)n2c(C)c1Br	-0.2	·	0.6	-0.6	0.0	2.0	·	·

Assay outcomes deposited in PubChem BioAssay by The Scripps Research Institute Molecular Screening Center.
